Source: PubChem BioAssay
A selection: hits, their analogues and other compounds. The true share with any hit is near 21%.
Pf growth 48h: inhibits P. falciparum growth in the first generation, 48 h | AID 504832 | P. falciparum luciferase growth in erythrocytes, 48 h | 310,000 tested, 5.9% active | Potency, µM (top dose mostly 28.7 µM), hits mostly inhibitors
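In quantitative HTS format, infected erythrocytes bearing luciferase-reporter parasites were treated for a single generation at 37 C. Luminescence after adding detection reagent served as the growth measure.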
Pf growth 96h: inhibits malaria parasite growth, 96 h. P. falciparum luciferase reporter growth, 96 h. 320,000 tested, 6.9% active. Potency, µM (highest dose often 28.7 µM), hits mostly inhibitors
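Delayed-death screen, second-generation endpoint: infected erythrocytes, 2% hematocrit, 0.05% parasitemia final; 96 hours at 37 C, 5% CO2; luciferase detection reagent; luminescence decrease equals reduced growth.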
CHX counter: counter-screen for Shiga toxin inhibitors: cycloheximide protein synthesis inhibition; cell reporter, cycloheximide protein synthesis inhibition counterscreen; 300,000 tested, 12% active; max response, %; AID 2314; in the data active = max response mostly above about 13%, no sharp cut-off; inactive = mostly below about 14%; note: read at 38.3 µM for the half of the compounds with a filed dose
Shiga toxin inh: blocks Shiga toxin action in Vero cells. Vero cells, Shiga toxin protein synthesis inhibition reporter. inhibition, % at 38.7 µM. 290,000 tested, 9.2% active. AID 2315; in the data active = inhibition mostly above about 28%, no sharp cut-off; inactive = mostly below about 43%
Large screens that a line does not name were inactive. Unless noted, calls come from the whole dose curve; as a rule, active = well fitted inhibition curve with a large enough effect; inconclusive = small, poorly fitted or top-dose-only effect, or another doubt; inactive = no such curve, though single readings can be large or run the other way.

O=C(NCCS(=O)(=O)N1CCN(c2cccc(Cl)c2)CC1)c1ccc2c(c1)OCO2	none (no result: CHX counter, Shiga toxin inh)
CC(C)(O)[C@H]1Cc2cc3ccc(=O)oc3cc2O1	CHX counter 39, Shiga toxin inh 82
O=C(CSc1nnc(SCc2cccc3ccccc23)s1)N/N=C/C=C/c1ccccc1[N+](=O)[O-]	none
O=C(CN1CCCCC1)N1CCc2ccccc21	none
CS(=O)(=O)c1ccccc1-c1nc(-c2ccc(C(F)(F)F)cc2)no1	CHX counter 21, Shiga toxin inh 60
CC(C)NC(=O)c1cc2ccccc2o1	none
O=[N+]([O-])c1ccc(/C=N/NC(=S)Nc2ccccc2C(F)(F)F)o1	Pf growth 96h inconclusive
COc1ccccc1Cn1nnc2c(=O)[nH]c(C3CCN(C(=O)c4ccc(F)cc4)CC3)nc21	Pf growth 48h 11.7µM
Cc1nnc(SCC(=O)c2cc(C)n(C3CC3)c2C)s1	CHX counter 81, Shiga toxin inh 69
COC(=O)c1ccc(/C=N/Nc2nc(C)c(C)s2)cc1	Pf growth 96h inconclusive, CHX counter 63.5, Shiga toxin inh 97.4
COc1ccc(CCC(=O)Nc2ccc(Br)cn2)cc1	CHX counter 38 (no result: Pf growth 96h)
COc1ccc(C(=O)COC(=O)c2ccc3c(c2)OCCO3)c(OC)c1	none (no result: CHX counter, Shiga toxin inh)
CCOc1cc(C2CC(=O)NC3=C2C(=O)C(C(=O)OC)C(C)C3)cc(Cl)c1O (stereo unspecified)	Pf growth 48h 1.17µM
O=C(NCCO)c1cc2c([nH]c3ccccc32)c(-c2ccccc2)n1	none
O=C1NC2(CCCCC2)C(=O)N1c1cccc(Cl)c1	none
c1ccc(CCNc2ncnc3ccccc23)cc1	CHX counter 49.4
C=C1c2cccc(C(F)(F)F)c2O[C@H](C(=O)OCC)[C@@H]1CCCCCC	none (no result: Pf growth 48h, Pf growth 96h)
CCOc1cc2c(cc1OC)C(NC(=O)c1ccco1)CC2=O (stereo unspecified)	none
Cc1ccc(CC2C(=O)N(c3cc(Cl)ccn3)C(=O)C2C)cc1 (stereo unspecified)	CHX counter 23, Shiga toxin inh 43
C[C@@H](Oc1ccccc1)c1nnn(Cc2ccccc2)c1-c1c([C@@H](C)Oc2ccccc2)nnn1Cc1ccccc1	Pf growth 48h inconclusive, Pf growth 96h 6.57µM
COc1cc(C(Nc2ccc(S(=O)(=O)NCC3CCCO3)cc2)C(=O)NC(C)(C)C)cc(OC)c1OC (stereo unspecified)	Pf growth 48h 2.08µM, Pf growth 96h inconclusive
Nc1nnc(SCc2ccc(Cl)cc2)s1	Shiga toxin inh active
Cc1occc1C(=O)N/N=C/c1sc(N2CCOCC2)nc1-c1ccccc1	Pf growth 48h inconclusive, Pf growth 96h inconclusive
Cc1nnc(SCc2cnc(-c3ccc(C(C)C)cc3)s2)n1C	Pf growth 96h 12µM, CHX counter 27
COc1ccc2c(c1)C(=O)CC(c1ccc3c(c1)OCCO3)O2 (stereo unspecified)	CHX counter 43, Shiga toxin inh 61
COc1ccc(CCN=CC2=C(O)CC(C)(C)CC2=O)cc1	none
Cn1ncc(Cl)c1C(=O)Nc1ccc2c(c1)OCO2	CHX counter 21
O=C1C=C(c2ccc(F)cc2OCc2ccccc2)C[C@@H](c2ccc(F)cc2)C1	Pf growth 96h inconclusive (no result: CHX counter, Shiga toxin inh)
CCOC(=O)C1=C(O)C(=O)N(CCCn2ccnc2)C1c1ccc(OC)cc1 (stereo unspecified)	none
COc1cc(C(=O)Nc2ccc(-c3nc4cc(C)ccc4o3)c(O)c2)cc(OC)c1OC	Pf growth 48h inconclusive, Pf growth 96h inconclusive
CCOC(=O)C/C(C)=N\Nc1nc(-c2ccccc2)cs1	none
COc1ccccc1/C=C/CN1CCC(Oc2ccc(C(=O)N3CCCCC3)cc2)CC1	Pf growth 48h 7.38µM
O=C(c1ccccc1-c1nc(-c2ccc(Cl)cc2)no1)N1CCCC1	CHX counter 45, Shiga toxin inh 74 (no result: Pf growth 96h)
Cc1cccc(C)c1NC(=O)CC(NCCc1ccccc1)C(=O)O (stereo unspecified)	Pf growth 96h inconclusive
CC1(C)C(=S)N(Cc2ccccc2)c2ccccc21	none
Cc1ccc(C)c(N2CCN(S(=O)(=O)c3csc(C(N)=O)c3)CC2)c1	none
Cc1c(NC(=O)C(C)OC(=O)CCOc2ccccc2)c(=O)n(-c2ccccc2)n1C (stereo unspecified)	none (no result: CHX counter, Shiga toxin inh)
Cc1ccc(C)c(NC(NC(=O)c2ccccn2)C(Cl)(Cl)Cl)c1 (stereo unspecified)	Pf growth 96h inconclusive
O=C(c1ccc(Br)o1)N1CCc2ccccc21	CHX counter 44.2, Shiga toxin inh 86.9
CCS(=O)(=O)N1Cc2ccccc2CC1C(=O)N(C)CC(=O)Nc1ccc(F)c(F)c1F (stereo unspecified)	none (no result: CHX counter, Shiga toxin inh)
CCOc1ccc(C(C(=O)NC2CCCCC2)N(C(=O)c2csnn2)C2CC2)cc1 (stereo unspecified)	Pf growth 48h inconclusive
O=C(c1cc(F)ccc1F)N1CCC(N2CCC(C(=O)N3CCCC3)CC2)CC1	CHX counter 17.3
CC(=O)Nc1ccccc1P(=O)(c1ccccc1)c1ccccc1OC(C)=O (stereo unspecified)	none
COC(=O)c1ccccc1N=Nc1c(N)n[nH]c1N	none
COc1ccc(C(=O)NN=C2CCCC2)cc1	Pf growth 96h 9.3µM, CHX counter active
CCOC(=O)C1CCCN(C2=NC(=O)/C(=C/c3ccc(OC)cc3)S2)C1 (stereo unspecified)	Pf growth 48h 10µM, Pf growth 96h inconclusive
Cc1ccc(S(=O)(=O)n2nc(-c3cccnc3)nc2N)cc1	none
Cc1ccc(SCC(=O)Nc2ccc(N3CCN(C)CC3)c(F)c2)cc1	CHX counter 48, Shiga toxin inh 90
Cc1cccc(CNC(=O)Cc2csc3ccccc23)c1	CHX counter 63, Shiga toxin inh 75 (no result: Pf growth 48h, Pf growth 96h)
COc1ccc(OC)c(NC(=O)C(=O)N/N=C(\C)CC(=O)Nc2ccc(Cl)cn2)c1	none
CN1C(C(=O)NCc2ccco2)CC2Cn3c(nc4cc(Cl)c(Cl)cc43)C21 (stereo unspecified)	CHX counter 13.4
c1ccc(C(c2ccccc2)c2nc(-c3cccnc3)no2)cc1	Pf growth 48h inconclusive, Pf growth 96h inconclusive
Cc1ccc(COC(=O)CCN=C2NS(=O)(=O)c3ccccc32)cc1	Pf growth 48h inconclusive (no result: CHX counter, Shiga toxin inh)
CCCC(c1nnnn1Cc1ccc(OC)cc1)N1CCN(c2ccccc2)CC1 (stereo unspecified)	Pf growth 48h 13.1µM
CCC(C)NC(=O)C1(O)c2cc(Br)ccc2NC(=O)N1c1cccc(OC)c1 (stereo unspecified)	Pf growth 96h inconclusive
O=S(=O)(c1ccc(Br)cc1)N1CCN(c2ccccc2)CC1	Pf growth 48h 10.4µM
COc1cc(C(O)c2nc3ccccc3s2)cc(OC)c1OC (stereo unspecified)	none
COc1ccc2cc(C(=O)Nc3ccccc3)sc(=O)c2c1OC	Pf growth 96h inconclusive, CHX counter 43, Shiga toxin inh 34
C/C=C1\COC(C(=O)NCc2ccccc2)(C(F)(F)F)C=C1C=C(C)C (stereo unspecified)	none (no result: Pf growth 48h, Pf growth 96h)
Oc1ccccc1CNc1ccc(Br)cn1	none
O=C(CN1CCCc2ccccc21)N1CCc2ccccc21	Pf growth 48h inconclusive, CHX counter 27.7, Shiga toxin inh 48.3
COc1cc(/C=C2/C(=N)N3C=CSC3=NC2=O)ccc1OCCCOc1ccccc1C	Shiga toxin inh 54
CCOC(=O)c1cnc(-c2ccccc2)nc1N	CHX counter 57, Shiga toxin inh 126
CC(C)(C)c1ccc(-c2ncccc2O)cc1	Pf growth 48h inconclusive, Pf growth 96h inconclusive, CHX counter 32, Shiga toxin inh 69
